For 40 compounds, growth results are on record in PubChem BioAssay (NCI).

Molecules are shown by their SMILES. The panel holds about 83,000 compounds, 20% with a hit somewhere; the sample as a whole holds those more often.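 The test compound was applied at a single concentration to cells in 96-well plates for 48 hours, and percent growth was recorded.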 Unmarked numbers belong to inactive results. Activity calls are given as the source filed them.

The experiment concerns NCI-H460 lung. Put plainly: NCI-60 one-dose screen, 48 h (100 = growth as untreated, 0 = no growth, -100 = all killed). As to conditions: 10 µM unless noted. How it is done:
Growth inhibition of the NCI-H460 human Non-Small Cell Lung tumor cell line is measured as a screen for anti-cancer activity. Cells are grown in 96 well plates and exposed to the test compound for 48 hours. Compounds are tested at a single concentration, which is 10^-5 M for most compounds. The reported endpoint is percent growth (GI% or GIPRCNT), where numbers from 0 - 100% represent growth inhibition, and numbers from -100% - 0 represent cell death. For example, a value of 40 represents 60% growth inhibition. A value of 0 means no net growth occurred over the course of the experiment. A value of -40 indicates 40% of cells at the beginning of the experiment died by the end of the experiment. A value of -100 means all cells are dead at the end of the experiment.
NCI-60 Human Tumor Cell Lines Screen was performed using the standard one-dose NCI protocol, which is described in more detail at https://dtp.cancer.gov/discovery_development/nci-60/default.htm.
Compounds with GIPRCNT values below 10 were considered active. Activity score was based on GIPRCNT using the following formula: […]
Score is 0 for GIPRCNT values of 100 or above, 50 for GIPRCNT values of 0, and 100 for GIPRCNT values of -100.
On to `Cc1ccc2c(c1)=C/C(=C\c1cc(-c3ccccc3)oc1O)C(=O)N=2`, for which the growth is 113%.
`O=C(N(c1ccccc1)c1ccccc1)n1cc(I)c2nc(Cl)nc(Cl)c21`: the growth is 43.8%.
`C=CCSc1nnc(NC(=O)CCl)s1`: the growth was 99.9%.
Then `O=C1C(Cl)=C(Nc2ccc(S(=O)(=O)N3CCOCC3)cc2)C(=O)c2ccccc21`, with 94.9%; and `CN1CCN(C(=O)c2ccc(NC(=O)c3cc4c(nn3)NCCN4Cc3cc(Cl)ccc3Cl)cc2)CC1`, with 53.4%.
As to `CC(C)=CCC[C@](C)(O)[C@H]1CC[C@]2(C)[C@@H]1CC[C@@H]1[C@@]3(C)C/C(=C/c4ccco4)C(=O)C(C)(C)[C@@H]3CC[C@]12C`, the growth was 106%.
Turning to `CCOC(=O)c1c2c(n3cccc(F)c13)C(=O)c1ncccc1C2=O`, the growth was -22.1% (active).
For `C=CC(=O)N1CCN(c2cccc(Oc3nccc(Nc4nnc(-c5ccc(Br)cc5)s4)n3)c2)CC1`, the growth was 25.6%.
Then `O=C(Nc1nc(-c2ccc(Cl)cc2)nc2c1sc(=S)n2-c1ccccc1)C(F)(F)F`, with 13.6%; and `O=C1NC2(Nc3ccccc31)C(=O)Nc1c(Cl)cc(Cl)cc12` (stereo not given), with 102%.
On to `N#C/C(=C\c1c(-c2ccccc2)[nH]c2ccccc12)C(N)=O`, for which the growth is 92.2%.
For `NC(=O)CSc1oc(-c2ccccc2)nc1S(=O)(=O)c1ccc(Br)cc1` the value was 71.6%; for `C1CCC([PH+](C2CCCCC2)C2CCCCC2[PH+](C2CCCCC2)C2CCCCC2)CC1.[Au].[CH-]1CCCCC1C1CCCC[N-]1` (stereo not given), -69.8% (active); for `CCN(CC)S(=O)(=O)c1ccc(S(=O)(=O)N2CCC[C@@H](C(=O)N3CCN(c4nc(C(C)C)no4)CC3)C2)cc1`, 70.8%.
For `Oc1c(I)cc(I)cc1CNCCN(Cc1ccccn1)Cc1ccccn1` the value was -56.5% (active); for `O=c1[nH]c(Cc2nc3ccccc3s2)nc2cc(Br)ccc12`, 53.3%; for `COC1=CC(c2ccc[nH]2)=N/C1=C\c1[nH]c(C)c(C(=O)OC(C)C)c1C`, 0.0375% (active).
Regarding `COc1ccc(/C=C(\C#N)n2nnc3ccc(Cl)cc32)cc1`, the growth was 83.9%.
As for `O=C(N/N=C/c1ccc(Cl)cc1)c1[nH]c2ccc(Cl)cc2c1-c1ccccc1`, the growth was 4.43% (active).
With `COc1cc(-c2nccc3[nH]c(-c4ccc5cc[nH]c5c4)nc23)cc(OC)c1OC`, the growth was 2.58% (active).
Consider `COC(=O)/C=C1/SC(=Nc2ccc(C(F)(F)F)cc2)N(CCc2c[nH]c3ccc(O)cc23)C1=O`, for which the growth is -60% (active).
As for `O=S(=O)(NCCCNc1nccc(-c2c(-c3ccc(F)c(O)c3)nc3sccn23)n1)c1ccccc1`, the growth is 62.2%.
With `COc1c(B(O)O)cccc1-c1cc(C)c2c(ccc3[nH]ncc32)n1`, the growth is 71%.
On to `COc1ccc(Nc2nnc(-c3ccc(OC)c(OC)c3)o2)cc1`, for which the growth is 100%.
As to `Cn1cc(-c2nonc2-c2cn(C)c3ccccc23)c2ccccc21`, the growth is 8.94% (active).
Regarding `COc1ccc(-c2cc(-c3cc(OC)c(OC)c(OC)c3)c(C#N)c(=O)n2CCCCC(=O)NO)cc1`, the growth was 55.3%.
On to `CC1CCN(CCOc2ccc(CNc3ccc4nc(CCC5CCCCC5)[nH]c4c3)cc2)CC1`, for which the growth was 27.1%.
For `CC1=C([Se]CC(OC(=O)CC[Se]c2ccccc2)C(=O)NC(C)(C)C)C(=O)c2ccccc2C1=O` (stereo not given) the value was -49.2% (active); for `NC(=O)c1ccc(-c2c3ccccc3cc3c2ccc2ccccc23)cc1`, 29.9%; for `Cc1cn(-c2cc(NC(=O)c3cccc(C#Cc4cccc5[nH]nc(N)c45)c3)cc(C(F)(F)F)c2)cn1`, 30.5%.
For `Cc1ccccc1/C=C/C(=O)c1cccc(OCCCOc2cccc(C(=O)/C=C/c3ccccc3C)c2)c1` the value was 99.8% [3 µM]; for `N#Cc1nc(-c2ccccc2)oc1S(=O)(=O)N1CCN(c2ccccc2)CC1`, 97.8%; for `CN(/C(N)=N/N=C/c1c2ccccc2cc2ccccc12)C1CCCCC1`, 43.6%.
For `Cc1ccc(Nc2cc(N)nc(N)n2)cc1Cl`, the growth was 103%.
Take `C=CCOC(=O)Nc1cccn([C@H](Cc2ccccc2)C(=O)NCCC(C)C)c1=O`: the growth is 105%.
As for `CCCC/C=C/[C@@H]1C[C@H]1CCO`, the growth was 105%.
With `C=CCn1c(C)nc2ccc(Nc3nc(Nc4ccc5nc(C)n(CC=C)c5c4)c4ccccc4n3)cc21`, the growth was -69.5% (active).
With `CCOC(=O)C(=O)C(C(=O)OCC)c1ccccc1` (stereo not given), the growth was 110%.
With `COc1ccc(Cc2cnc(NC(=O)c3cc(C)oc3C)s2)cc1`, the growth is 16.6%.
Take `Nc1nc2ccc(-c3nc4ccc5[nH]ncc5c4c4c3CCCC4)cc2s1`: the growth is 107%.
